Experiment in all cases: yeast three-hybrid, YBZ-1, SC-Leu-His + 0.5 mM 3-AT, 4 days
Conditions in all cases: tags: N-Gal4 AD-HA kept; label: inside an RPR1-promoter hybrid RNA with tandem MS2 sites; ssRNA

The target in test [1] is PUM1 PUF domain R3-QPR (Homo sapiens, UniProt Q14671 828-1176, C935Q;R936P;Q939R). Summed up: (§1)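 The interaction score is the log change in variant frequency from input to selection. Scores were computed in log2 with a pseudocount of 1 for absent variants, using Illumina sequencing of PCR-amplified repeat regions. The input came from four days on SC-Leu and the selection from four days on SC-Leu-His + 0.5 mM 3-AT. The cells were strain YBZ-1 (LexA–MS2 coat fusion, HIS3 reporter) co-expressing Pumilio-1 PUF domain libraries and matching RNA elements from a centromeric plasmid.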

Test [2] has as its target PUM1 PUF domain R3-WWQ (Homo sapiens, UniProt Q14671 828-1176, C935W;R936W). Summed up:
as §1

Test [3] addresses PUM1 PUF domain R3-RTS (Homo sapiens, UniProt Q14671 828-1176, C935R;R936T;Q939S). In a few lines: as §1
Test [4] has as its target PUM1 PUF domain R3-MRE (Homo sapiens, UniProt Q14671 828-1176, C935M;Q939E). In a few lines:
as §1

Test [5] addresses PUM1 PUF domain R3-YSG (Homo sapiens, UniProt Q14671 828-1176, C935Y;R936S;Q939G). In a few lines: as §1
Test [6] addresses PUM1 PUF domain R7-RCN (Homo sapiens, UniProt Q14671 828-1176, S1079R;N1080C;E1083N). In a few lines: as §1
Test [7] deals with T1, PUM1 PUF domain R6-DWI (Homo sapiens, UniProt Q14671 828-1176, N1043D;Y1044W;Q1047I).
T1 sequence: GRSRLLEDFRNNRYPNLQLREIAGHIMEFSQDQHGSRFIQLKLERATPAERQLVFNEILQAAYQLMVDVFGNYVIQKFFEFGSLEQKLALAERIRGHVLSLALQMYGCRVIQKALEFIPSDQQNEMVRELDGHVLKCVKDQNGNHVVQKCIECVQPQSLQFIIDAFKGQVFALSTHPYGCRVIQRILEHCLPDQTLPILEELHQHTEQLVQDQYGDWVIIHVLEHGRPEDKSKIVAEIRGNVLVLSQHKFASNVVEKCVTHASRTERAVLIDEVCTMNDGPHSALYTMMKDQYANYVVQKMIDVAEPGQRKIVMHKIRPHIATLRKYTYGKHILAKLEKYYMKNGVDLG
Summed up: as §1

Test [8] concerns the target T2, PUM1 PUF domain R6-VFG (Homo sapiens, UniProt Q14671 828-1176, N1043V;Y1044F;Q1047G).
T2 sequence: T1 sequence with D216V, W217F, I220G
Summed up: as §1

Test [9] concerns the target PUM1 PUF domain R5-IRP (Homo sapiens, UniProt Q14671 828-1176, C1007I;Q1011P). Summed up: as §1
In test [10] the target is PUM1 PUF domain R5-RHR (Homo sapiens, UniProt Q14671 828-1176, C1007R;R1008H;Q1011R). In a few lines:
as §1

The target of test [11] is PUM1 PUF domain R8-SFR (Homo sapiens, UniProt Q14671 828-1176, N1122S;Y1123F;Q1126R). In a few lines:
as §1

In test [12] the target is PUM1 PUF domain R1-RRM (Homo sapiens, UniProt Q14671 828-1176, S863R;Q867M). In a few lines:
as §1

For test [13], the target named is PUM1 PUF domain R1-GFR (Homo sapiens, UniProt Q14671 828-1176, S863G;R864F;Q867R). Summed up:
as §1

For test [14], the target named is PUM1 PUF domain R1-KGA (Homo sapiens, UniProt Q14671 828-1176, S863K;R864G;Q867A). Summed up:
as §1

In test [15] the target is PUM1 PUF domain R1-KMS (Homo sapiens, UniProt Q14671 828-1176, S863K;R864M;Q867S). In a few lines:
as §1

Test [16] has as its target PUM1 PUF domain R7-NTG (Homo sapiens, UniProt Q14671 828-1176, S1079N;N1080T;E1083G). Summed up:
as §1

The target of test [17] is PUM1 PUF domain R8-IWK (Homo sapiens, UniProt Q14671 828-1176, N1122I;Y1123W;Q1126K). Summed up: as §1

In paper PMC8384837, “Expanding the binding specificity for RNA recognition by a PUF domain” one finds binding signal data, which are given here for 11 sequences.

Substitutions are numbered along the chain they refer to.

Sequence of PUM1 PUF domain R1-KGA (Q14671 828-1176 S863K/R864G/Q867A): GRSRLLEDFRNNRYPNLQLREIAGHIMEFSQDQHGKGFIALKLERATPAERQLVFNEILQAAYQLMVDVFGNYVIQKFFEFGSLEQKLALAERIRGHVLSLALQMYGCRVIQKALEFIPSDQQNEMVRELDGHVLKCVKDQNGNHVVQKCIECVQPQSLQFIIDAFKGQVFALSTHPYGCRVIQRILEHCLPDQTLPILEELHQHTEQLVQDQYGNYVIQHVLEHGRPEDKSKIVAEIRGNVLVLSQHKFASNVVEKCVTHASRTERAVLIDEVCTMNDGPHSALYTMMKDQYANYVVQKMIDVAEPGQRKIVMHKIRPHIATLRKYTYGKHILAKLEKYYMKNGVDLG
Sequence of PUM1 PUF domain R1-GFR (Q14671 828-1176 S863G/R864F/Q867R): as the sequence (Q14671 828-1176 S863K/R864G/Q867A) above, with K36G, G37F, A40R counted along it
Sequence of PUM1 PUF domain R3-MRE (Q14671 828-1176 C935M/Q939E): as the sequence (Q14671 828-1176 S863K/R864G/Q867A) above, with K36S, G37R, A40Q, C108M, Q112E counted along it
Sequence of PUM1 PUF domain R8-SFR (Q14671 828-1176 N1122S/Y1123F/Q1126R): as the sequence (Q14671 828-1176 S863K/R864G/Q867A) above, with K36S, G37R, A40Q, N295S, Y296F, Q299R counted along it
Sequence of PUM1 PUF domain R8-IWK (Q14671 828-1176 N1122I/Y1123W/Q1126K): as the sequence (Q14671 828-1176 S863K/R864G/Q867A) above, with K36S, G37R, A40Q, N295I, Y296W, Q299K counted along it
Sequence of PUM1 PUF domain R7-NTG (Q14671 828-1176 S1079N/N1080T/E1083G): as the sequence (Q14671 828-1176 S863K/R864G/Q867A) above, with K36S, G37R, A40Q, S252N, N253T, E256G counted along it
Sequence of PUM1 PUF domain R1-KMS (Q14671 828-1176 S863K/R864M/Q867S): as the sequence (Q14671 828-1176 S863K/R864G/Q867A) above, with G37M, A40S counted along it

As to “GGCUAGAACUAGUGGAUCCCCCGGCGCCCGGCGGCUCGAGCCCGGGUAAGUGUAAUUAGUCUGCAUGCCGCCGGGCGCCAUGCCUGCAGGUCGACUCUAGAAAACAUG”, the binding signal in test [1] is 5.15 log2 enrichment (interaction score); in test [2], 2.48 log2 enrichment (interaction score); in test [3], 3.18 log2 enrichment (interaction score); in [4], 0.23 log2 enrichment (interaction score).

For the sequence “GGCUAGAACUAGUGGAUCCCCCGGCGCCCGGCGGCUCGAGCCCGGGUAAGUGUAAGUAGUCUGCAUGCCGCCGGGCGCCAUGCCUGCAGGUCGACUCUAGAAAACAUG”, the results for the binding signal in [2], in [5] and in [4] were 5.35 log2 enrichment (interaction score), 2.43 log2 enrichment (interaction score) and 5.14 log2 enrichment (interaction score), respectively.

Consider “GGCUAGAACUAGUGGAUCCCCCGGCGCCCGGCGGCUCGAGCCCGGGUAAGUCUAAAUAGUCUGCAUGCCGCCGGGCGCCAUGCCUGCAGGUCGACUCUAGAAAACAUG”, for which the binding signal in test [6] is 2.67 log2 enrichment (interaction score).

With “GGCUAGAACUAGUGGAUCCCCCGGCGCCCGGCGGCUCGAGCCCGGGUAAGUGAAAAUAGUCUGCAUGCCGCCGGGCGCCAUGCCUGCAGGUCGACUCUAGAAAACAUG”, the binding signal in test [7] is 2.33 log2 enrichment (interaction score); in [8], 7.53 log2 enrichment (interaction score).

For “GGCUAGAACUAGUGGAUCCCCCGGCGCCCGGCGGCUCGAGCCCGGGUAAGUGUAAAUAGUCUGCAUGCCGCCGGGCGCCAUGCCUGCAGGUCGACUCUAGAAAACAUG”, the binding signal in test [9] is 2.35 log2 enrichment (interaction score); in test [8], 3.57 log2 enrichment (interaction score); in test [10], 1.95 log2 enrichment (interaction score); in test [11], 5.31 log2 enrichment (interaction score).

Consider “GGCUAGAACUAGUGGAUCCCCCGGCGCCCGGCGGCUCGAGCCCGGGUAAGUGUAAAUCGUCUGCAUGCCGCCGGGCGCCAUGCCUGCAGGUCGACUCUAGAAAACAUG”, for which the results for the binding signal in test [12], in test [13] and in test [14] were 2.95 log2 enrichment (interaction score), 5.46 log2 enrichment (interaction score) and 3.08 log2 enrichment (interaction score), respectively.

With “GGCUAGAACUAGUGGAUCCCCCGGCGCCCGGCGGCUCGAGCCCGGGUAAGUGUAAAUUGUCUGCAUGCCGCCGGGCGCCAUGCCUGCAGGUCGACUCUAGAAAACAUG”, the binding signal in test [12] is 1.41 log2 enrichment (interaction score); in test [13], 2.65 log2 enrichment (interaction score); in test [15], 3.69 log2 enrichment (interaction score); in test [14] it was 3.21 log2 enrichment (interaction score).

As for “GGCUAGAACUAGUGGAUCCCCCGGCGCCCGGCGGCUCGAGCCCGGGUAAGUGUUAAUAGUCUGCAUGCCGCCGGGCGCCAUGCCUGCAGGUCGACUCUAGAAAACAUG”, the binding signal in [10] was 4.52 log2 enrichment (interaction score).

Take “GGCUAGAACUAGUGGAUCCCCCGGCGCCCGGCGGCUCGAGCCCGGGUAAGUUUAAAUAGUCUGCAUGCCGCCGGGCGCCAUGCCUGCAGGUCGACUCUAGAAAACAUG”: in [16], the binding signal is 5.69 log2 enrichment (interaction score).

Regarding “GGCUAGAACUAGUGGAUCCCCCGGCGCCCGGCGGCUCGAGCCCGGGUAAGCGUAAAUAGUCUGCAUGCCGCCGGGCGCCAUGCCUGCAGGUCGACUCUAGAAAACAUG”, the binding signal in test [11] was 4.79 log2 enrichment (interaction score).

For “GGCUAGAACUAGUGGAUCCCCCGGCGCCCGGCGGCUCGAGCCCGGGUAAGGGUAAAUAGUCUGCAUGCCGCCGGGCGCCAUGCCUGCAGGUCGACUCUAGAAAACAUG”, in test [17], the binding signal was 2.04 log2 enrichment (interaction score).
